Laboratory results: paper PMC5540273 (PLoS ONE, 2017)
“And” between values parts separate entries of the source, which are not always exact repeats. Equal values may be shown once. Read-outs that look alike come from different tables or passages of the source.

Legend:
MEK2 = tested on: T1, MEK2; settings: concentration: 1 μM, replicates: in singlicate; n = 1
T1 construct: gene MAP2K2

MEK3 = tested on: T2, MEK3; settings: concentration: 1 μM, replicates: in singlicate; n = 1
T2 construct: gene MAP2K3

MEK4 = tested on: T3, MEK4; settings: n = 1
T3 construct: gene MAP2K4

MEK5 = tested on: T4, MEK5; settings: n = 1
T4 construct: gene MAP2K5

MEK6 = tested on: T5, MEK6; settings: concentration: 1 μM, replicates: in singlicate; n = 1
T5 construct: gene MAP2K6

MELK = settings: n = 1
MERTK = settings: n = 1
MET = settings: concentration: 1 μM, replicates: in singlicate; n = 1
MINK = tested on: T6, MINK; settings: concentration: 1 μM, replicates: in singlicate; n = 1
T6 construct: gene MINK1

MKK7 = settings: concentration: 1 μM, replicates: in singlicate; n = 1
[1] = concentration: 1 μM, replicates: in singlicate
[2] = concentration: 1 μM,replicates: in singlicate, 1 µM
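Also: KINOMEscan kinase panel screen.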

SMILES	%Inh (MEK2) [%]	%Inh (MEK3) [%]	%Inh (MEK4; [1]) [%]	%Inh (MEK5; [1]) [%]	%Inh (MEK6) [%]	%Inh (MELK; [1]) [%]	%Inh (MERTK; [1]) [%]	%Inh (MET) [%]	%Inh (MINK) [%]	%Inh (MKK7) [%]	%Inh (MEK4; [2])	%Inh (MEK5; [2])	%Inh (MELK; [2])	%Inh (MERTK; [2])
COc1cccc(-c2cc(-c3c[nH]nc3-c3ccccn3)ccn2)c1 [GW680338]	0	67	8	13	0	19	14	10	65	10	–	–	–	–
CC(C)(C)c1ccc(C(=O)Nc2cn3cc(-c4cccnc4)ccc3n2)cc1	36	13	0	95.4	32	33	26	0	52	0	–	–	–	–
Cc1cc(N2Cc3ccccc3C2)nc(Nc2ccc(S(=O)(=O)N3CCOCC3)cc2)n1.Cl [GSK1669917]	0	0	0	9	0	0	9	0	20	0	–	–	–	–
Cc1nnc(-c2ccc3occ(-c4ccc(S(C)=O)cc4)c3c2)[nH]1 (stereo not drawn)	1	19	37	42	0	0	13	5	17	18	–	–	–	–
COc1ccccc1CNC(=O)c1cc(C(=O)c2ccccc2C)c[nH]1 [GSK364507]	0	0	41	36	0	0	0	0	0	0	–	–	–	–
Cc1ccc(C(=O)Nc2ccc(Nc3ccnc4cc(-c5ccccn5)ccc34)cc2O)cc1.Cl [GW440146]	0	0	19	100	0	0	33	0	36	0	–	–	–	–
COc1ccc2nc(-c3cccc(C)n3)nc(Nc3ccncc3)c2c1 [GSK204919]	0	0	17	1	0	0	15	15	30	0	–	–	–	–
O=C(Nc1n[nH]c2nc(-c3nccs3)c(Br)cc12)C1CCCC1 [SB-742609]	0	0	30	39	0	0	44	5	0	0	–	–	–	–
O=S(=O)(c1ccc(-c2ccnc3[nH]ccc23)cc1)N1CCCC1 [GSK846226]	22	0	18	14	21	7	16	0	0	0	–	–	–	–
Cl.NC(=O)c1cccc(Nc2nccc(Nc3ccc(Oc4cccc(Cl)c4)c(Cl)c3)n2)c1 [GW659008]	14	0	22	99.7	0	0	33	37	0	0	–	–	–	–
COc1ccc(Nc2nccc(NCCNC(=O)Nc3ccccc3F)n2)cc1 [GSK1379901]	8	0	11	56	0	0	24	0	11	55	–	–	–	–
Fc1cc(Cl)ccc1Nc1ccnc2cc(I)ccc12 [GW551191]	0	0	46	75	0	16	30	8	51	0	–	–	–	–
CN1C(=O)C(Nc2ccc(Cl)c(C(=O)O)c2)=C(c2ccc(Cl)cc2)C1=O [SB-404290]	21	3	26	0	0	4	11	0	10	0	–	–	–	–
Cl.c1ccc(-c2n[nH]cc2-c2ccnc(-c3ccc(CN4CCOCC4)cc3)c2)nc1 [GW776245]	49	0	27	5	0	5	8	16	8	0	–	–	–	–
CCCc1ccc(S(=O)(=O)NC2CCN(c3ccnc(Nc4ccc(F)cc4)n3)C2)cc1 (stereo not drawn) [GSK1379715]	0	0	28	0	100	0	0	0	0	0	–	–	–	–
C[C@@H]1CCCCN1c1cc(-c2ccc3c(N)n[nH]c3c2)nc(N)n1 [GSK2258759]	0	0	8	7	14	0	11	0	15	0	–	–	–	–
CS(=O)(=O)c1ccc(-c2nc3n(c2-c2ccncc2)CCC3)cc1 [SKF-105942]	0	0	8	15	0	0	24	0	1	0	–	–	–	–
Cc1ccc(NC(=O)Nc2cc(C(C)(C)C)nn2-c2ccccc2)cc1 [GSK1014915]	0	0	12	2	0	26	15	0	0	0	–	–	–	–
COc1cc2nccc(Nc3ccc(NC(=O)c4ccc(C)cc4)c(O)c3)c2cc1OC.Cl [GW440132]	0	0	19	99.9	0	0	5	0	0	0	–	–	–	–
Cc1cc(-c2ccc3c(c2)CC[C@@H](N[C@@H](C)c2ccccc2)C3)cnc1N.Cl [GW412617]	12	0	34	55	0	36	26	0	40	1	–	–	–	–

SMILES	%Inh (MEK2) [%]	%Inh (MEK3) [%]	%Inh (MEK4; [1]) [%]	%Inh (MEK5; [1]) [%]	%Inh (MEK6) [%]	%Inh (MELK; [1]) [%]	%Inh (MERTK; [1]) [%]	%Inh (MET) [%]	%Inh (MINK) [%]	%Inh (MKK7) [%]	%Inh (MEK4; [2])	%Inh (MEK5; [2])	%Inh (MELK; [2])	%Inh (MERTK; [2])
Cc1cccc(-c2nc(Nc3ccncc3)c3ccccc3n2)n1 [GW855857]	25	0	0	14	0	11	9	25	33	0	–	–	–	–
Cc1cc(NCC(c2ccccc2)c2ccccc2)nc(NCc2ccc(C(F)(F)F)cc2)n1 [GW497681]	0	0	10	1	0	0	7	13	0	0	–	–	–	–
Cc1cccc(-c2nc(-c3ccc(S(C)(=O)=O)cc3)sc2-c2ccnc(NCCc3ccccc3)c2)c1	7	0	25	0	8	0	0	0	0	0	–	–	–	–
Cc1ccc(-c2cc(-c3c[nH]nc3-c3ccccn3)ccn2)cc1 [GW684088]	0	0	9	17	19	25	13	0	87	14	–	–	–	–
CSc1nn2c(=O)cc(N3CCOCC3)nc2n1Cc1cccc(C(F)(F)F)c1C [GSK2363608]	0	0	–	–	0	–	–	0	0	0	17% and 30%	12% and 0%	6% and 0%	0% and 18%
COC(=O)c1c(-c2ccccc2)c2cc(C(=O)O)ccc2c(=O)n1Cc1ccccc1	10	7	0	4	0	0	0	0	0	0	–	–	–	–
O=C(O)COc1ncnc2cc(-c3ccc4[nH]ncc4c3)sc12	7	17	37	38	0	21	0	1	12	0	–	–	–	–
O=c1cc(N2CCOCC2)nc2n(Cc3cccc(Cl)c3Cl)ccn12 [GSK2286295]	0	0	6	13	0	0	29	0	6	0	–	–	–	–
COc1ccc(CNC(=O)NC2CCN(c3ccnc(Nc4cc(OC)c(OC)c(OC)c4)n3)C2)cc1 (stereo not drawn) [GSK1379748]	0	0	6	98.4	0	0	36	9	0	0	–	–	–	–
COc1cccc(NC(=O)NC2CCN(c3ccnc(Nc4ccc(F)cc4)n3)C2)c1 (stereo not drawn) [GSK1379721]	22	0	26	86	0	8	14	0	0	0	–	–	–	–
Cc1cccc(-c2nc(Nc3ccc4[nH]ncc4c3)c3ccccc3n2)n1 [GW857175]	24	19	51	40	0	25	11	2	19	12	–	–	–	–
COc1ccc(C2=C(Nc3cccc(C(=O)O)c3)C(=O)NC2=O)cc1 [SB-390765]	15	15	7	40	0	11	11	0	8	8	–	–	–	–
Cc1ccccc1-n1cnc2c(N)ncnc21 [SKF-97510]	0	0	0	0	20	0	7	0	0	0	–	–	–	–
O=C(Nc1n[nH]c2cc(-c3cccc(F)c3F)ccc12)C1CC1 [SB-733894]	11	15	1	45	20	0	0	0	58	0	–	–	–	–
COc1ccccc1-c1ccc2c(NC(=O)C3CC3)n[nH]c2n1 [SB-711239]	0	16	21	0	0	15	2	0	6	7	–	–	–	–
CC1=C(C(=O)Nc2cc3cn[nH]c3cc2F)C(c2ccc(C(F)(F)F)cc2)CC(=O)N1 (stereo not drawn) [GSK429286]	0	23	15	8	0	0	13	0	0	48	–	–	–	–
CN(C)CCN(C)C(=O)c1cc(-c2ccncc2)c(-c2ccc(Cl)c(O)c2)o1.Cl.Cl [SB-710397]	0	0	0	48	0	9	24	0	46	14	–	–	–	–
Cl.Oc1ccc(-c2nc(-c3ccccc3)[nH]c2-c2ccncc2)cc1 [SB-428218]	0	0	0	17	1	2	0	0	11	0	–	–	–	–
O=C(Nc1ccc2c(c1)OCO2)NC1CCN(c2ccnc(Nc3ccc(F)cc3)n2)C1 (stereo not drawn) [GSK1379724]	0	0	28	17	0	0	0	0	0	0	–	–	–	–
